Assay results reported in PubChem BioAssay (NCATS).
Inconclusive results are not listed. Entries that show only a call come without a potency. The source made the active and inactive calls. Calls follow the shape of the dose curve; as a rule, active = well fitted inhibition curve with a large enough effect; inconclusive = small, poorly fitted or top-dose-only effect; inactive = flat fitted curve, though single readings scatter.

Columns and labels:
Assay in all cases: qHTS profiling for inhibitors of Plasmodium falciparum proliferation (AID 504749); also: nearly all actives have a fitted effect of over 60% in size
Details in all cases: P. falciparum in erythrocytes, SYBR Green DNA, 72 h; series mostly up to 28.7 µM
C2A = tested on: C2A
Method in brief: (§1)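 P. falciparum-infected erythrocytes (0.3% parasitemia, 2.5% hematocrit final) were exposed to compounds for 72 h at 37 C in 5% CO2, then lysed with SYBR Green buffer overnight at room temperature; parasite DNA fluorescence was normalized to artemisinin and DMSO controls.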

CP185 = tested on: CP185
Method in brief: as §1

CP191 = tested on: CP191
Method in brief: as §1

CP211 = tested on: CP211
Method in brief: as §1

CP217 = tested on: CP217
Method in brief: as §1

CP237 = tested on: CP237
Method in brief: as §1

CP238 = tested on: CP238
Method in brief: as §1

CP250 = tested on: CP250
Method in brief: as §1

CP252 = tested on: CP252
Method in brief: as §1

CP256 = tested on: CP256
Method in brief: as §1

CP265 = tested on: CP265
Method in brief: as §1

CP329 = tested on: CP329
Method in brief: as §1

DIV30 = tested on: DIV30
Method in brief: as §1

ECU = tested on: ECU
Method in brief: as §1

HB3 = tested on: HB3
Method in brief: as §1

P93_24 = tested on: P93_24
Method in brief: as §1

PC15 = tested on: PC15
Method in brief: as §1

PC26 = tested on: PC26
Method in brief: as §1

SC27B = tested on: SC27B
Method in brief: as §1

TAB113 = tested on: TAB113
Method in brief: as §1
Potency is read from the fitted curve at half-maximal effect.

SMILES | Potency (C2A) | Potency (CP185) | Potency (CP191) | Potency (CP211) | Potency (CP217) | Potency (CP237) | Potency (CP238) | Potency (CP250) | Potency (CP252) | Potency (CP256) | Potency (CP265) | Potency (CP329) | Potency (DIV30) | Potency (ECU) | Potency (HB3) | Potency (P93_24) | Potency (PC15) | Potency (PC26) | Potency (SC27B) | Potency (TAB113)
CC1(C)S[C@@H]2[C@H](NC(=O)Cc3ccccc3)C(=O)N2[C@@H]1C(=O)O | inactive | inactive | inactive | inactive | inactive | inactive | inactive | inactive | inactive | inactive | inactive | inactive | inactive | inactive | inactive | inactive | inactive | inactive | inactive | inactive
C[C@H](CCC(=O)O)[C@H]1CC[C@@H]2[C@H]3[C@@H](C[C@@H](O)[C@]21C)[C@]1(C)CC[C@H](O)C[C@@H]1C[C@@H]3O | inactive | inactive | inactive | inactive | inactive | inactive | inactive | inactive | inactive | inactive | inactive | inactive | inactive | inactive | inactive | inactive | inactive | inactive | inactive | inactive
CC(C)(C)c1ccc(CN2CCN([C@H](c3ccccc3)c3ccc(Cl)cc3)CC2)cc1 | 10 µM (active) | 10 µM (active) | 10 µM (active) | inactive | 8.91 µM (active) | 7.94 µM (active) | 8.91 µM (active) | 8.91 µM (active) | 11.2 µM (active) | 10 µM (active) | 12.6 µM (active) | inactive | inactive | 10 µM (active) | 8.91 µM (active) | 11.2 µM (active) | 11.2 µM (active) | inactive | 10 µM (active) | 6.31 µM (active)
O=C(O)[C@@H](O)[C@@H](O)[C@H](O)C(=O)CO | inactive | inactive | inactive | inactive | inactive | inactive | inactive | inactive | inactive | inactive | inactive | inactive | inactive | inactive | inactive | inactive | inactive | inactive | inactive | inactive
Cc1onc(-c2c(F)cccc2Cl)c1C(=O)N[C@@H]1C(=O)N2[C@H]1SC(C)(C)[C@H]2C(=O)O | inactive | inactive | inactive | inactive | inactive | inactive | inactive | inactive | inactive | inactive | inactive | inactive | inactive | inactive | inactive | inactive | inactive | inactive | inactive | inactive
